Substitutions are numbered along the chain they refer to.
Legend:
Experiment in all cases: PBM; 200 nM protein, PBS
Settings in all cases: dsDNA, one strand shown
HOXA7 [1] = target: HOXA7 (Homo sapiens, UniProt P31268 116-202)
PAX4 [2] = target: T1, PAX4 (Homo sapiens, UniProt O43316 9-242, R200K)
T1 sequence: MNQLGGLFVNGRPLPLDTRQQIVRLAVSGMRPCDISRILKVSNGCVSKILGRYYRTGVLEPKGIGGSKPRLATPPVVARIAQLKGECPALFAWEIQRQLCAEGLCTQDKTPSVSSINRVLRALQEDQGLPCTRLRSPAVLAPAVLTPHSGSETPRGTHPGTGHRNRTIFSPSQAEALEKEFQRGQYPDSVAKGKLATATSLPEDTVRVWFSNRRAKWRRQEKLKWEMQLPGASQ

PAX4 [3] = target: T2, PAX4 (Homo sapiens, UniProt O43316 9-242)
T2 sequence: T1 sequence with K192R

PAX4 [4] = target: T3, PAX4 (Homo sapiens, UniProt O43316 9-242, R200Q)
T3 sequence: T1 sequence with K192Q

PAX4 [5] = target: T4, PAX4 (Homo sapiens, UniProt O43316 9-242, F177V)
T4 sequence: T1 sequence with F169V, K192R

HOXA7 [6] = target: HOXA7 (Homo sapiens, UniProt P31268 116-202, W177C)
HOXA7 (Homo sapiens, UniProt P31268 116-202, W177C), sequence (P31268 116-202 W177C): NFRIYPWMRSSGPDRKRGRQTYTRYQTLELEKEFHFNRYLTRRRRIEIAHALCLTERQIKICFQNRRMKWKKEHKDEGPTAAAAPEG

HOXB6 [7] = target: HOXB6 (Homo sapiens, UniProt P17509 132-218, K202E)
HOXB6 (Homo sapiens, UniProt P17509 132-218, K202E), sequence (P17509 132-218 K202E): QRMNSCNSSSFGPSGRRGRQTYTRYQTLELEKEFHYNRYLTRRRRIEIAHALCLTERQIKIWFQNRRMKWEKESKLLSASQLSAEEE

HOXA4 [8] = target: HOXA4 (Homo sapiens, UniProt Q00056 201-287, R217L)
HOXA4 (Homo sapiens, UniProt Q00056 201-287, R217L), sequence (Q00056 201-287 R217L): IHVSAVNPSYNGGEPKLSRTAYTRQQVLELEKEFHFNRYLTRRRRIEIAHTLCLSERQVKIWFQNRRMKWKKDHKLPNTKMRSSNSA

HOXC10 = HOXC10 (Homo sapiens, UniProt Q9NYD6 254-340, K271E)
HOXC10, sequence (Q9NYD6 254-340 K271E): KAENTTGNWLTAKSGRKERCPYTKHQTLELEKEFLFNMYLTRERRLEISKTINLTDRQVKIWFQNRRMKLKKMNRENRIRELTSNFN

MSX2 [9] = target: MSX2 (Homo sapiens, UniProt P35548 130-214, F161Y)
MSX2 (Homo sapiens, UniProt P35548 130-214, F161Y), sequence (P35548 130-214 F161Y): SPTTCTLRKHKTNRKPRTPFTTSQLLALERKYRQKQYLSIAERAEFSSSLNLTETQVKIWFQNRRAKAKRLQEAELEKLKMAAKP

HOXA4 [10] = target: HOXA4 (Homo sapiens, UniProt Q00056 201-287, W262F)
HOXA4 (Homo sapiens, UniProt Q00056 201-287, W262F), sequence (Q00056 201-287 W262F): as the sequence (Q00056 201-287 R217L) above, with L17R, W62F counted along it

HOXB6 [11] = target: HOXB6 (Homo sapiens, UniProt P17509 132-218)
HOXB6 (Homo sapiens, UniProt P17509 132-218), sequence (P17509 132-218): as the sequence (P17509 132-218 K202E) above, with E71K counted along it

ALX3 = ALX3 (Homo sapiens, UniProt O95076 139-225)
ALX3, sequence (O95076 139-225): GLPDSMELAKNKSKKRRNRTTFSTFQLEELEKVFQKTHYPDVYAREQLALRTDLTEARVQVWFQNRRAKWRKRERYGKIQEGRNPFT

ALX1 [12] = target: ALX1 (Homo sapiens, UniProt Q15699 118-204, L144V)
ALX1 (Homo sapiens, UniProt Q15699 118-204, L144V), sequence (Q15699 118-204 L144V): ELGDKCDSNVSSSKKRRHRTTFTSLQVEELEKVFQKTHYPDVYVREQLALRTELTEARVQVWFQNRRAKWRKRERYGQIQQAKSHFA

ALX1 [13] = target: ALX1 (Homo sapiens, UniProt Q15699 118-204, L144R)
ALX1 (Homo sapiens, UniProt Q15699 118-204, L144R), sequence (Q15699 118-204 L144R): as the sequence (Q15699 118-204 L144V) above, with V27R counted along it

ALX1 [14] = target: ALX1 (Homo sapiens, UniProt Q15699 118-204)
ALX1 (Homo sapiens, UniProt Q15699 118-204), sequence (Q15699 118-204): as the sequence (Q15699 118-204 L144V) above, with V27L counted along it

ALX4 [15] = target: ALX4 (Homo sapiens, UniProt Q9H161 200-286)
ALX4 (Homo sapiens, UniProt Q9H161 200-286), sequence (Q9H161 200-286): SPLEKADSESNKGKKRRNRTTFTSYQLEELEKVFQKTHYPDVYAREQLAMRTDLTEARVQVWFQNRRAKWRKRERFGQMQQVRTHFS

ALX4 [16] = target: ALX4 (Homo sapiens, UniProt Q9H161 200-286, Q225E)
ALX4 (Homo sapiens, UniProt Q9H161 200-286, Q225E), sequence (Q9H161 200-286 Q225E): as the sequence (Q9H161 200-286) above, with Q26E counted along it

NKX2-6 [17] = target: T5, NKX2-6 (Homo sapiens, UniProt A6NCS4 118-204)
T5 sequence: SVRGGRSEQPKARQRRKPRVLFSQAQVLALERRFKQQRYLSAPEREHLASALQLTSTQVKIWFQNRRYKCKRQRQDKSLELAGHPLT

NKX2-6 [18] = target: T6, NKX2-6 (Homo sapiens, UniProt A6NCS4 118-204, F151L)
T6 sequence: T5 sequence with F34L

NKX3-2 [19] = target: NKX3-2 (Homo sapiens, UniProt P78367 192-278, P234S)
NKX3-2 (Homo sapiens, UniProt P78367 192-278, P234S), sequence (P78367 192-278 P234S): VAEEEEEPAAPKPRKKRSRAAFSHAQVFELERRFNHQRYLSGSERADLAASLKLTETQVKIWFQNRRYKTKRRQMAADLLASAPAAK

NKX3-2 [20] = target: NKX3-2 (Homo sapiens, UniProt P78367 192-278)
NKX3-2 (Homo sapiens, UniProt P78367 192-278), sequence (P78367 192-278): as the sequence (P78367 192-278 P234S) above, with S43P counted along it

HOXA2 [21] = target: HOXA2 (Homo sapiens, UniProt O43364 129-215, R185T)
HOXA2 (Homo sapiens, UniProt O43364 129-215, R185T), sequence (O43364 129-215 R185T): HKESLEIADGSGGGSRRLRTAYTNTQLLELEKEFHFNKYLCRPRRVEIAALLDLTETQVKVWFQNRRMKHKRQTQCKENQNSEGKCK

MSX2 [22] = target: MSX2 (Homo sapiens, UniProt P35548 130-214, R199I)
MSX2 (Homo sapiens, UniProt P35548 130-214, R199I), sequence (P35548 130-214 R199I): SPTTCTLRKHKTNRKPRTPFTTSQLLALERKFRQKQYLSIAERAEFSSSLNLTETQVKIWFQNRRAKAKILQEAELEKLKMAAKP

HOXA2 [23] = target: HOXA2 (Homo sapiens, UniProt O43364 129-215, R185K)
HOXA2 (Homo sapiens, UniProt O43364 129-215, R185K), sequence (O43364 129-215 R185K): as the sequence (O43364 129-215 R185T) above, with T57K counted along it

MSX2 [24] = target: MSX2 (Homo sapiens, UniProt P35548 130-214)
MSX2 (Homo sapiens, UniProt P35548 130-214), sequence (P35548 130-214): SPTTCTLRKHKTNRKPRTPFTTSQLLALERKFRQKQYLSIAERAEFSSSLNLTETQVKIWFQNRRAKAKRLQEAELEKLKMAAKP

HOXA2 [25] = target: HOXA2 (Homo sapiens, UniProt O43364 129-215, Y150S)
HOXA2 (Homo sapiens, UniProt O43364 129-215, Y150S), sequence (O43364 129-215 Y150S): as the sequence (O43364 129-215 R185T) above, with Y22S, T57R counted along it

HOXA2 [26] = target: HOXA2 (Homo sapiens, UniProt O43364 129-215)
HOXA2 (Homo sapiens, UniProt O43364 129-215), sequence (O43364 129-215): as the sequence (O43364 129-215 R185T) above, with T57R counted along it

PROP1 [27] = target: PROP1 (Homo sapiens, UniProt O75360 56-141)
PROP1 (Homo sapiens, UniProt O75360 56-141), sequence (O75360 56-141): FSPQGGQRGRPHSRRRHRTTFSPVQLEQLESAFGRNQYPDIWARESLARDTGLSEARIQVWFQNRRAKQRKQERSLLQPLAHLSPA

PROP1 [28] = target: PROP1 (Homo sapiens, UniProt O75360 56-141, R99H)
PROP1 (Homo sapiens, UniProt O75360 56-141, R99H), sequence (O75360 56-141 R99H): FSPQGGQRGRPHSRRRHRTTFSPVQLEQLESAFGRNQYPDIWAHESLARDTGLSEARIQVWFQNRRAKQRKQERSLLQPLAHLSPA

PROP1 [29] = target: PROP1 (Homo sapiens, UniProt O75360 56-141, F88S)
PROP1 (Homo sapiens, UniProt O75360 56-141, F88S), sequence (O75360 56-141 F88S): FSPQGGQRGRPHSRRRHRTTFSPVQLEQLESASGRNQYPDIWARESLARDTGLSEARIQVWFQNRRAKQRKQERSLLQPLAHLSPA

PITX2 = PITX2 (Homo sapiens, UniProt Q99697 72-157)

HOXA7 (Homo sapiens, UniProt P31268 116-202), sequence (P31268 116-202): as the sequence (P31268 116-202 W177C) above, with C62W counted along it

GATTACAC
binding signal (HOXA7 [1]): 9.6 upbm affinity estimate (log intensity, higher = more binding, comparable within an allelic series) | binding signal (PAX4 [2]): 10.9 upbm affinity estimate (log intensity, higher = more binding, comparable within an allelic series) | binding signal (PAX4 [3]): 11.2 upbm affinity estimate (log intensity, higher = more binding, comparable within an allelic series) | binding signal (PAX4 [4]): 11 upbm affinity estimate (log intensity, higher = more binding, comparable within an allelic series) | binding signal (PAX4 [5]): 10.3 upbm affinity estimate (log intensity, higher = more binding, comparable within an allelic series) | binding signal (HOXA7 [6]): 8.73 upbm affinity estimate (log intensity, higher = more binding, comparable within an allelic series)

CGTGCAAG
binding signal (HOXA7 [1]): 8.47 upbm affinity estimate (log intensity, higher = more binding, comparable within an allelic series) | binding signal (HOXA7 [6]): 8.43 upbm affinity estimate (log intensity, higher = more binding, comparable within an allelic series)

AATTACCT
binding signal (HOXA7 [1]): 11.3 upbm affinity estimate (log intensity, higher = more binding, comparable within an allelic series) | binding signal (HOXB6 [7]): 9.87 upbm affinity estimate (log intensity, higher = more binding, comparable within an allelic series) | binding signal (HOXA4 [8]): 12.1 upbm affinity estimate (log intensity, higher = more binding, comparable within an allelic series) | binding signal (HOXC10): 11.9 upbm affinity estimate (log intensity, higher = more binding, comparable within an allelic series) | binding signal (MSX2 [9]): 12.9 upbm affinity estimate (log intensity, higher = more binding, comparable within an allelic series) | binding signal (HOXA7 [6]): 8.74 upbm affinity estimate (log intensity, higher = more binding, comparable within an allelic series) | binding signal (HOXA4 [10]): 11.5 upbm affinity estimate (log intensity, higher = more binding, comparable within an allelic series) | binding signal (HOXB6 [11]): 11.8 upbm affinity estimate (log intensity, higher = more binding, comparable within an allelic series)

AACTTTAT
binding signal (HOXA7 [1]): 9.71 upbm affinity estimate (log intensity, higher = more binding, comparable within an allelic series) | binding signal (ALX3): 9.63 upbm affinity estimate (log intensity, higher = more binding, comparable within an allelic series) | binding signal (HOXA7 [6]): 8.8 upbm affinity estimate (log intensity, higher = more binding, comparable within an allelic series)

GCTATAAC
binding signal (HOXA7 [1]): 9.4 upbm affinity estimate (log intensity, higher = more binding, comparable within an allelic series) | binding signal (ALX1 [12]): 8.22 upbm affinity estimate (log intensity, higher = more binding, comparable within an allelic series) | binding signal (ALX1 [13]): 8.11 upbm affinity estimate (log intensity, higher = more binding, comparable within an allelic series) | binding signal (HOXA7 [6]): 8.68 upbm affinity estimate (log intensity, higher = more binding, comparable within an allelic series) | binding signal (ALX1 [14]): 8.21 upbm affinity estimate (log intensity, higher = more binding, comparable within an allelic series)

GAATATAA
binding signal (HOXA7 [1]): 9.85 upbm affinity estimate (log intensity, higher = more binding, comparable within an allelic series) | binding signal (ALX4 [15]): 10.8 upbm affinity estimate (log intensity, higher = more binding, comparable within an allelic series) | binding signal (ALX4 [16]): 9.99 upbm affinity estimate (log intensity, higher = more binding, comparable within an allelic series) | binding signal (HOXA7 [6]): 8.92 upbm affinity estimate (log intensity, higher = more binding, comparable within an allelic series)

AGCAGAAG
binding signal (HOXA7 [1]): 8.46 upbm affinity estimate (log intensity, higher = more binding, comparable within an allelic series) | binding signal (HOXA7 [6]): 8.54 upbm affinity estimate (log intensity, higher = more binding, comparable within an allelic series)

CCAAGCCA
binding signal (HOXA7 [1]): 8.43 upbm affinity estimate (log intensity, higher = more binding, comparable within an allelic series) | binding signal (ALX1 [12]): 6.51 upbm affinity estimate (log intensity, higher = more binding, comparable within an allelic series) | binding signal (ALX1 [13]): 6.6 upbm affinity estimate (log intensity, higher = more binding, comparable within an allelic series) | binding signal (HOXA7 [6]): 8.54 upbm affinity estimate (log intensity, higher = more binding, comparable within an allelic series) | binding signal (ALX1 [14]): 6.46 upbm affinity estimate (log intensity, higher = more binding, comparable within an allelic series)

CAAGCACC
binding signal (HOXA7 [1]): 8.65 upbm affinity estimate (log intensity, higher = more binding, comparable within an allelic series) | binding signal (HOXA7 [6]): 8.49 upbm affinity estimate (log intensity, higher = more binding, comparable within an allelic series)

CCGGGGGC
binding signal (HOXA7 [1]): 8.67 upbm affinity estimate (log intensity, higher = more binding, comparable within an allelic series) | binding signal (NKX2-6 [17]): 9.19 upbm affinity estimate (log intensity, higher = more binding, comparable within an allelic series) | binding signal (NKX2-6 [18]): 8.93 upbm affinity estimate (log intensity, higher = more binding, comparable within an allelic series) | binding signal (HOXA7 [6]): 8.26 upbm affinity estimate (log intensity, higher = more binding, comparable within an allelic series)

ACCTGCAC
binding signal (HOXA7 [1]): 8.57 upbm affinity estimate (log intensity, higher = more binding, comparable within an allelic series) | binding signal (HOXA7 [6]): 8.45 upbm affinity estimate (log intensity, higher = more binding, comparable within an allelic series)

CGGCGTTC
binding signal (HOXA7 [1]): 8.31 upbm affinity estimate (log intensity, higher = more binding, comparable within an allelic series) | binding signal (ALX1 [12]): 6.29 upbm affinity estimate (log intensity, higher = more binding, comparable within an allelic series) | binding signal (ALX1 [13]): 6.24 upbm affinity estimate (log intensity, higher = more binding, comparable within an allelic series) | binding signal (HOXA7 [6]): 8.26 upbm affinity estimate (log intensity, higher = more binding, comparable within an allelic series) | binding signal (NKX3-2 [19]): 10.4 upbm affinity estimate (log intensity, higher = more binding, comparable within an allelic series) | binding signal (ALX1 [14]): 6.31 upbm affinity estimate (log intensity, higher = more binding, comparable within an allelic series) | binding signal (NKX3-2 [20]): 10.4 upbm affinity estimate (log intensity, higher = more binding, comparable within an allelic series)

GACCCTGC
binding signal (HOXA7 [1]): 8.54 upbm affinity estimate (log intensity, higher = more binding, comparable within an allelic series) | binding signal (HOXA2 [21]): 7.03 upbm affinity estimate (log intensity, higher = more binding, comparable within an allelic series) | binding signal (MSX2 [22]): 9.48 upbm affinity estimate (log intensity, higher = more binding, comparable within an allelic series) | binding signal (HOXA2 [23]): 10.3 upbm affinity estimate (log intensity, higher = more binding, comparable within an allelic series) | binding signal (MSX2 [24]): 9.31 upbm affinity estimate (log intensity, higher = more binding, comparable within an allelic series) | binding signal (MSX2 [9]): 9.36 upbm affinity estimate (log intensity, higher = more binding, comparable within an allelic series) | binding signal (HOXA2 [25]): 10.5 upbm affinity estimate (log intensity, higher = more binding, comparable within an allelic series) | binding signal (HOXA7 [6]): 8.43 upbm affinity estimate (log intensity, higher = more binding, comparable within an allelic series) | binding signal (HOXA2 [26]): 6.79 upbm affinity estimate (log intensity, higher = more binding, comparable within an allelic series)

CAGTGCGG
binding signal (HOXA7 [1]): 8.54 upbm affinity estimate (log intensity, higher = more binding, comparable within an allelic series) | binding signal (PROP1 [27]): 6.84 upbm affinity estimate (log intensity, higher = more binding, comparable within an allelic series) | binding signal (PROP1 [28]): 6.82 upbm affinity estimate (log intensity, higher = more binding, comparable within an allelic series) | binding signal (PROP1 [29]): 6.73 upbm affinity estimate (log intensity, higher = more binding, comparable within an allelic series) | binding signal (HOXA7 [6]): 8.37 upbm affinity estimate (log intensity, higher = more binding, comparable within an allelic series)

CTGCTTCA
binding signal (HOXA7 [1]): 8.51 upbm affinity estimate (log intensity, higher = more binding, comparable within an allelic series) | binding signal (PITX2): 7.83 upbm affinity estimate (log intensity, higher = more binding, comparable within an allelic series) | binding signal (HOXA7 [6]): 8.44 upbm affinity estimate (log intensity, higher = more binding, comparable within an allelic series)

CCTTCCGC
binding signal (HOXA7 [1]): 8.39 upbm affinity estimate (log intensity, higher = more binding, comparable within an allelic series) | binding signal (HOXA7 [6]): 8.37 upbm affinity estimate (log intensity, higher = more binding, comparable within an allelic series)

AGCTTTCC
binding signal (HOXA7 [1]): 8.42 upbm affinity estimate (log intensity, higher = more binding, comparable within an allelic series) | binding signal (PROP1 [27]): 6.7 upbm affinity estimate (log intensity, higher = more binding, comparable within an allelic series) | binding signal (PROP1 [28]): 6.84 upbm affinity estimate (log intensity, higher = more binding, comparable within an allelic series) | binding signal (PROP1 [29]): 7.01 upbm affinity estimate (log intensity, higher = more binding, comparable within an allelic series) | binding signal (HOXA7 [6]): 8.43 upbm affinity estimate (log intensity, higher = more binding, comparable within an allelic series)

CGTTTATC
binding signal (HOXA7 [1]): 9.65 upbm affinity estimate (log intensity, higher = more binding, comparable within an allelic series) | binding signal (PROP1 [27]): 8.39 upbm affinity estimate (log intensity, higher = more binding, comparable within an allelic series) | binding signal (PROP1 [28]): 7.9 upbm affinity estimate (log intensity, higher = more binding, comparable within an allelic series) | binding signal (PROP1 [29]): 7.41 upbm affinity estimate (log intensity, higher = more binding, comparable within an allelic series) | binding signal (HOXA7 [6]): 8.89 upbm affinity estimate (log intensity, higher = more binding, comparable within an allelic series)

GTATTTAA
binding signal (HOXA7 [1]): 10.1 upbm affinity estimate (log intensity, higher = more binding, comparable within an allelic series) | binding signal (PROP1 [27]): 9.2 upbm affinity estimate (log intensity, higher = more binding, comparable within an allelic series) | binding signal (PROP1 [28]): 8.79 upbm affinity estimate (log intensity, higher = more binding, comparable within an allelic series) | binding signal (PROP1 [29]): 7.52 upbm affinity estimate (log intensity, higher = more binding, comparable within an allelic series) | binding signal (HOXA7 [6]): 8.94 upbm affinity estimate (log intensity, higher = more binding, comparable within an allelic series)

GAGGGACC
binding signal (HOXA7 [1]): 8.55 upbm affinity estimate (log intensity, higher = more binding, comparable within an allelic series) | binding signal (MSX2 [22]): 9.48 upbm affinity estimate (log intensity, higher = more binding, comparable within an allelic series) | binding signal (MSX2 [24]): 9.7 upbm affinity estimate (log intensity, higher = more binding, comparable within an allelic series) | binding signal (MSX2 [9]): 9.64 upbm affinity estimate (log intensity, higher = more binding, comparable within an allelic series) | binding signal (HOXA7 [6]): 8.33 upbm affinity estimate (log intensity, higher = more binding, comparable within an allelic series)

Reference: paper PMC11006913
